In PubChem BioAssay (EPA / NIEHS):
Results filed as inconclusive are left out. Activity calls are given as the source filed them. Rule for the calls, unless noted: active = hit-call score of the fitted dose curve at least 0.9, where 1 is the maximum; inactive = score below 0.9.

Tests used:
[1] = target: Paired box protein Pax-6 (Homo sapiens) (UniProt P26367); test: ATG_Pax6_CIS: Attagene CIS-FACTORIAL HepG2 Assay for human Paired Box 6 (PAX6) (AID 2282956); conditions: HepG2 CIS-FACTORIAL PAX6 reporter transcription, RNA readout; actives raise or lower the signal
Method in brief: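 Read-out is reporter transcript level, measured by RT-PCR with fluorescent primer extension and capillary electrophoresis after 24 h dosing of transfected HepG2 cells. Activity in either direction fitted relative to DMSO control.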

[2] = ATG_PXRE_CIS: Attagene CIS-FACTORIAL HepG2 Assay for human Pregnane X Receptor Element (PXRE) (AID 2282957); conditions: HepG2 Attagene CIS-FACTORIAL PXRE reporter, mRNA; actives raise or lower the signal
Method in brief: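 Using HepG2 transfected with multiple reporter transcription units, endogenous factor-driven transcription was scored as reporter mRNA after 24 h exposure.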

[3] = ATG_PPRE_CIS: Attagene CIS-FACTORIAL HepG2 Assay for human Peroxisome Proliferator-activated Response Element (PPRE) (AID 2282958); conditions: HepG2 PPRE cis-element reporter, Attagene transcription factor profiling; actives raise or lower the signal
Method in brief: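 Endogenous PPRE-driven transcription is measured in HepG2 cells carrying transfected multi-reporter constructs. Reporter transcripts are quantified by RT-PCR, HpaI digestion and capillary electrophoresis 24 h after dosing. DMSO baseline, bidirectional fit.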

[4] = ATG_RORE_CIS: Attagene CIS-FACTORIAL HepG2 Assay for human RAR-related Orphan Receptor Element (RORE) (AID 2282959); conditions: HepG2 Attagene cis-factorial RORE reporter, mRNA; actives raise or lower the signal
Method in brief: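 RORE reporter transcripts reflecting endogenous factor activity were read after 24 h compound exposure of transfected HepG2 cells, using reverse transcription, PCR, fluorescent labelling and capillary electrophoresis sizing. Gain or loss fitted against DMSO.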

[5] = ATG_Sox_CIS: Attagene CIS-FACTORIAL HepG2 Assay for human SRY-box transcription factor (SOX) (AID 2282960); conditions: HepG2 Attagene cis-factorial SOX reporter, mRNA; actives raise or lower the signal
Method in brief: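 Reporter transcripts, measured by RT-PCR and capillary electrophoresis of labelled fragments, report endogenous SOX transcription factor activity. Transiently transfected human HepG2 cells receive chemical for 24 h; changes in either direction are fitted relative to DMSO.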

[6] = ATG_SREBP_CIS: Attagene CIS-FACTORIAL HepG2 Assay for human Sterol Regulatory Element Binding (SREBP) (AID 2282962); conditions: HepG2 Attagene cis-factorial SREBP reporter, mRNA; actives raise or lower the signal
Method in brief: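 Endogenous SREBP activity read as cis-element-driven reporter transcript in transiently transfected HepG2, 24 h post-dosing; quantified via RT-PCR plus capillary electrophoresis of fluorescent fragments. Gain or loss of signal fitted relative to DMSO baseline.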

[7] = target: Signal transducer and activator of transcription 3 (Homo sapiens) (UniProt P40763); test: ATG_STAT3_CIS: Attagene CIS-FACTORIAL HepG2 Assay for human Signal Transducer and Activator of Transcription 3 (STAT3) (AID 2282963); conditions: HepG2, Attagene cis-factorial STAT3 reporter transcription; actives raise or lower the signal
Method in brief: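 Cis-factorial format: endogenous transcription factors in HepG2 drive transfected reporter units. After 24 h treatment, reporter RNA was reverse-transcribed, amplified, FAM-labelled and HpaI-digested before CE analysis; activity scored in both directions against DMSO.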

[8] = ATG_TA_CIS: Attagene CIS-FACTORIAL HepG2 Assay for human TA Basal Promoter (AID 2282964); conditions: HepG2 Attagene CIS-factorial TA basal promoter reporter; actives raise or lower the signal
Method in brief: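 Transient MRTU transfection of HepG2 preceded 24 h compound exposure. Reporter mRNA levels were then read by RT-PCR with capillary electrophoresis, and this background-control endpoint was fitted bidirectionally to DMSO.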

[9] = ATG_TCF_b_cat_CIS: Attagene CIS-FACTORIAL HepG2 Assay for human T-Cell-Factor with beta-catenin (TCF/b-cat) (AID 2282965); conditions: HepG2 TCF/beta-catenin cis-reporter transcription, actives raise or lower the signal
Method in brief: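 Endogenous transcription factor activity is captured through cis-promoter reporter constructs transiently introduced into human HepG2 liver cells. Induced reporter mRNA is measured after 24 h and fitted bidirectionally relative to DMSO.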

[10] = ATG_TAL_CIS: Attagene CIS-FACTORIAL HepG2 Assay for human TAL Basal Promoter (AID 2282966); conditions: HepG2 Attagene cis-factorial TAL promoter reporter; actives raise or lower the signal;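 note: background control endpoint measuring basal TAL promoter reporter mRNA not a specific factor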
Method in brief: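 After 24 hours of chemical exposure, transfected HepG2 cells yielded RNA that was converted to 6-FAM-labelled, HpaI-digested reporter fragments for capillary electrophoresis. Values derive from bidirectional fitting against DMSO controls.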

[11] = ATG_TGFb_CIS: Attagene CIS-FACTORIAL HepG2 Assay for human Transforming Growth Factor (TGF) (AID 2282967); conditions: HepG2 Attagene CIS TGFb reporter, mRNA transcription; actives raise or lower the signal
Method in brief: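 After a 24-hour incubation with compound, transfected HepG2 cells were lysed for RNA; reporter cDNA was amplified, fluorescently end-labeled and separated by CE. DMSO served as baseline for bidirectional fits.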

[12] = target: Nuclear receptor subfamily 1 group I member 3 (Homo sapiens) (UniProt Q14994); test: ATG_CAR_TRANS: Attagene TRANS-FACTORIAL HepG2 Assay for human Constitutive Androstane Receptor (CAR) (AID 2282969; active = hit-call score of the fitted dose curve at least 0.9, where 1 is the maximum;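 note: activators raise reporter mRNA above DMSO so AC50 marks induction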); conditions: HepG2 Attagene TRANS-FACTORIAL CAR reporter
Method in brief: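 Signal is reporter mRNA induction relative to DMSO, measured 24 h after dosing by RT-PCR with fluorescent primer extension and capillary electrophoresis. Human HepG2 liver cells carried transiently transfected chimeric NR-Gal4/GAL4-UAS reporter constructs.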

[13] = target: Estrogen receptor (Homo sapiens) (UniProt P03372); test: ATG_ERa_TRANS: Attagene TRANS-FACTORIAL HepG2 Assay for human Estrogen Receptor alpha (ERa) (AID 2282970; active = hit-call score of the fitted dose curve at least 0.9, where 1 is the maximum); conditions: HepG2 Attagene TRANS ERa GAL4 reporter, mRNA
Method in brief: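 Liver-derived HepG2 cells expressing chimeric nuclear receptor-Gal4 proteins from transient transfection were exposed for 24 hours. Gain of reporter mRNA signal versus DMSO, read by capillary electrophoresis of FAM-labelled PCR products, was recorded.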

[14] = target: X-box-binding protein 1 (Homo sapiens) (UniProt P17861); test: ATG_Xbp1_CIS: Attagene CIS-FACTORIAL HepG2 Assay for human X-box Binding Protein 1 (XBP1) (AID 2282972); conditions: HepG2 XBP1 cis-element reporter, Attagene multiplex; actives raise or lower the signal
Method in brief: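 Reporter transcripts were quantified by RT-PCR with fluorescent primer extension and capillary electrophoresis after 24 h chemical exposure. Cells: transiently transfected HepG2 carrying cis-regulated reporter constructs; data fitted bidirectionally relative to DMSO.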

[15] = ATG_M_19_TRANS: Attagene TRANS-FACTORIAL HepG2 Assay for M19 Transcription Factor (Internal Marker) (AID 2282974; active = hit-call score of the fitted dose curve at least 0.9, where 1 is the maximum); conditions: HepG2 Attagene TRANS-FACTORIAL M19 internal marker reporter
Method in brief: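 Background-control readout: after 24 h chemical exposure of transfected HepG2 carrying GAL4-driven reporter units, RNA was reverse-transcribed, amplified, fluorescently labeled and sized by capillary electrophoresis; gain-of-signal fit against DMSO.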

[16] = target: Transcription factor Sp1 (Homo sapiens) (UniProt P08047); test: ATG_Sp1_CIS: Attagene CIS-FACTORIAL HepG2 Assay for human Specificity Protein 1 (Sp1) (AID 2282961); conditions: HepG2 Sp1 cis-reporter transcription, actives raise or lower the signal
Method in brief: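 Read-out is reporter transcript level, measured by RT-PCR and fluorescent capillary electrophoresis after 24 h chemical treatment. System: transiently transfected HepG2 cells reporting endogenous transcription factor activity; gain or loss fitted against DMSO baseline.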

[17] = ATG_VDRE_CIS: Attagene CIS-FACTORIAL HepG2 Assay for human Vitamin D Receptor Element (VDRE) (AID 2282968); conditions: HepG2 VDRE cis-reporter transcription, actives raise or lower the signal
Method in brief: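 Measures endogenous factor activity through cis-element-driven reporter transcripts in transiently transfected HepG2. Cells are treated 24 h; reporter mRNA is quantified by RT-PCR and capillary electrophoresis; fitting is bidirectional.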

[18] = ATG_GAL4_TRANS: Attagene TRANS-FACTORIAL HepG2 Assay for GAL4 (Internal Marker) (AID 2282976; active = hit-call score of the fitted dose curve at least 0.9, where 1 is the maximum); conditions: HepG2 Attagene TRANS GAL4 internal marker reporter
Method in brief: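 First, HepG2 cells were transfected with reporter units under GAL4-UAS control. Next, they were treated with chemical for 24 h. Finally, RNA was reverse-transcribed, PCR-amplified, FAM-labelled and resolved by capillary electrophoresis, with induction scored against DMSO.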

Measured: AC50

Chain of Signal transducer and activator of transcription 3 (Homo sapiens) (P40763 whole entry, looked up): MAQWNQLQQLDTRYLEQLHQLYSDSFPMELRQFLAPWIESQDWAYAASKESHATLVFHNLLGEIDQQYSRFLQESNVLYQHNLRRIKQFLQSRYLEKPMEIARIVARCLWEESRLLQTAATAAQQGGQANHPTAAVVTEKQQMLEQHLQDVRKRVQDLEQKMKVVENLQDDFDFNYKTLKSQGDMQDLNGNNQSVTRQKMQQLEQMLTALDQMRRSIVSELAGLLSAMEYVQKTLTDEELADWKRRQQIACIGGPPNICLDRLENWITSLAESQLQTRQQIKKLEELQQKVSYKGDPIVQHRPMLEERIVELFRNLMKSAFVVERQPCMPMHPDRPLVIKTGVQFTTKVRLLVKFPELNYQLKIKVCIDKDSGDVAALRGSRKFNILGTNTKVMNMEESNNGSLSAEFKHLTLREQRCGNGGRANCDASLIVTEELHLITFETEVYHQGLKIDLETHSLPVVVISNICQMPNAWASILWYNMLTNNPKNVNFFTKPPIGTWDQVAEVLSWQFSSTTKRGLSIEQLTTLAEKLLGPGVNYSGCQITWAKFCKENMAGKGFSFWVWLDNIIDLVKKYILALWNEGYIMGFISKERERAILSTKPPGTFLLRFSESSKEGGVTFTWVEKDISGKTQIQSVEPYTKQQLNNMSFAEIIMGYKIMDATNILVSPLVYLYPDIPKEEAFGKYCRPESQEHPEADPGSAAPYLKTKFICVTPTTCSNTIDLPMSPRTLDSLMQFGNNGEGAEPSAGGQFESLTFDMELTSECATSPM
Chain of Estrogen receptor (Homo sapiens) (P03372 whole entry, looked up, the tested form may be a part): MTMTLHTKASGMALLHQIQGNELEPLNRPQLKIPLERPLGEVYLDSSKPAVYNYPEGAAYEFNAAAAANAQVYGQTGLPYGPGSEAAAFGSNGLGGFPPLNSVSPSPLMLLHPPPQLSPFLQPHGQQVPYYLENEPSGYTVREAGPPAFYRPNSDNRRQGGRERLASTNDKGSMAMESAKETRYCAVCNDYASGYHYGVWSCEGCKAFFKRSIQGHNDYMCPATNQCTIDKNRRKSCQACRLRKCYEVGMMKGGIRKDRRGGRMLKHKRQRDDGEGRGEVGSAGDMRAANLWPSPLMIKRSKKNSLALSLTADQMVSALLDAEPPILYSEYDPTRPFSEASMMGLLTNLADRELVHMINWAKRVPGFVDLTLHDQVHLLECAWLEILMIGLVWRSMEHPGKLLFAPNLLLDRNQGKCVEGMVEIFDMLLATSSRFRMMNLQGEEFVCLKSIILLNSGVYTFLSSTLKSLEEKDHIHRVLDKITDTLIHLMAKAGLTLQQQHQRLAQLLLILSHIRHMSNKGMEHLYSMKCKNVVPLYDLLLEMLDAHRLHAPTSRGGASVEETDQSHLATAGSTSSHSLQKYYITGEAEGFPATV
Chain of Paired box protein Pax-6 (Homo sapiens) (P26367 whole entry, looked up): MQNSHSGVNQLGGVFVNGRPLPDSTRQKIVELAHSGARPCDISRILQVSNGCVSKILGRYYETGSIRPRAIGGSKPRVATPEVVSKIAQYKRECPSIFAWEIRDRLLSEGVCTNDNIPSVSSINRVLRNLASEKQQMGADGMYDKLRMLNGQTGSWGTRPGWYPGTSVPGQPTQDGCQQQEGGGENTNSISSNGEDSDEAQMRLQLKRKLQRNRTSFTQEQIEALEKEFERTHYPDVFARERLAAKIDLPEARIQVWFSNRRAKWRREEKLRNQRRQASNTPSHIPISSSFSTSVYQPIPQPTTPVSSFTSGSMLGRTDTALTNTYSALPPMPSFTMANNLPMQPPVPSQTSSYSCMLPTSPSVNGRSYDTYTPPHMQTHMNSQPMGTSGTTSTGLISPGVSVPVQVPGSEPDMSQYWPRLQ
Chain of X-box-binding protein 1 (Homo sapiens) (P17861 whole entry, looked up): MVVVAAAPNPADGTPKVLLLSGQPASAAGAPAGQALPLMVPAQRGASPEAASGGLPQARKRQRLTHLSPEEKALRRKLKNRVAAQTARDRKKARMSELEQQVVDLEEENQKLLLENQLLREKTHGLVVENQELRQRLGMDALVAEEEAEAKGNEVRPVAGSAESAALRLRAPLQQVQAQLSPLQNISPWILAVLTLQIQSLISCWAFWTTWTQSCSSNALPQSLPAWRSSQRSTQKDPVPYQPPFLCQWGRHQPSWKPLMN
Chain of Transcription factor Sp1 (Homo sapiens) (P08047 whole entry, looked up): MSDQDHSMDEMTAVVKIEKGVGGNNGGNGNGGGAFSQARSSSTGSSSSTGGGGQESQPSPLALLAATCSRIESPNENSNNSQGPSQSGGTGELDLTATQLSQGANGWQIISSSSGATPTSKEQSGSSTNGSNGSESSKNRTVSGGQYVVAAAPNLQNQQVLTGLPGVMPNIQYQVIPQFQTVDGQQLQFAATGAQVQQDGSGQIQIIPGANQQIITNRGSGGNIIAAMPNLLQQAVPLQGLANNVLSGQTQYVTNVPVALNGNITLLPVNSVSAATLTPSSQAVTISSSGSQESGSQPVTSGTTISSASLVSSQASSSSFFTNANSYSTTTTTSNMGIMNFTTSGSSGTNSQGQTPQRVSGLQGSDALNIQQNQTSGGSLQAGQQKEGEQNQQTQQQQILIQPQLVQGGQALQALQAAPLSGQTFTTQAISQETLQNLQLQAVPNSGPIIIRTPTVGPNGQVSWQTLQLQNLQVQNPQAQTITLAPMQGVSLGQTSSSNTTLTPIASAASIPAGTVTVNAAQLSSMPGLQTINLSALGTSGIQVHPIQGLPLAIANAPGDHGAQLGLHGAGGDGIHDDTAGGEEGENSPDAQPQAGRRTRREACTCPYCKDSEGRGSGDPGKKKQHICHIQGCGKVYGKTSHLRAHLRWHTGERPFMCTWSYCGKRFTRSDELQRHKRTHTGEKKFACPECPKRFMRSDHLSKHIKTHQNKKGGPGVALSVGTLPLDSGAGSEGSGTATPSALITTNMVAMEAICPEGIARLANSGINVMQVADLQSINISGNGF
Chain of Nuclear receptor subfamily 1 group I member 3 (Homo sapiens) (Q14994 whole entry, looked up, the tested form may be a part): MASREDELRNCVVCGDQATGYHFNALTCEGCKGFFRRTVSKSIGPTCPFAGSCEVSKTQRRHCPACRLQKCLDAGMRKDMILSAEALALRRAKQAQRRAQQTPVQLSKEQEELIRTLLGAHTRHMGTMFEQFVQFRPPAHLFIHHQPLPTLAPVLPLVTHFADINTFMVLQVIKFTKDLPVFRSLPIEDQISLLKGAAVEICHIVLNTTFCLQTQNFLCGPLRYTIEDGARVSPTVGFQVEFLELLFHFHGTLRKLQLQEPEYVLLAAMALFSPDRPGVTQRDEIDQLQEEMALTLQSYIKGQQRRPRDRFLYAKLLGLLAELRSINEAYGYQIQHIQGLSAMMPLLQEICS

O=C(c1ccc(O)cc1)c1ccc(O)cc1O
active: [2] 35.8 µM | [3] 100 µM | [6] 100 µM | [13] 1.03 µM
inactive: [1] | [4] | [5] | [7] | [8] | [9] | [10] | [11] | [12] | [14] | [15]

CCCCCCC(O)CO (stereo not drawn)
inactive: [1] | [2] | [3] | [4] | [5] | [6] | [7] | [8] | [9] | [10] | [11] | [14]

O=C(O)Cc1c(Cl)ccc(Cl)c1Cl
inactive: [1] | [2] | [3] | [4] | [5] | [16] | [6] | [7] | [9] | [10] | [11] | [14] | [15]

CCCC(C)CCC(C)=O (stereo not drawn)
inactive: [1] | [2] | [3] | [4] | [5] | [6] | [7] | [8] | [9] | [10] | [11] | [17] | [14]

CCC(=O)Oc1ccc(/C(CC)=C(\CC)c2ccc(OC(=O)CC)cc2)cc1
inactive: [3] | [4] | [6] | [10] | [11]
active: [1] 37.8 µM | [2] 2.95 µM | [5] 37.8 µM | [16] 23.4 µM | [8] 38.2 µM | [9] 26.4 µM | [17] 4.32 µM | [13] 0.54 µM | [14] 27.5 µM

OCCCS
inactive: [1] | [2] | [3] | [4] | [5] | [16] | [6] | [7] | [9] | [10] | [11] | [17] | [14] | [15]

OCCNCc1ccccc1
inactive: [1] | [2] | [3] | [4] | [16] | [6] | [7] | [8] | [9] | [10] | [11] | [17] | [12] | [13] | [14] | [15] | [18]
